For this test, the system named is SARS-CoV-2 low-rank motif (SARS-low). Briefly: normalised indicator fluorescence (fraction of RNA + indicator signal without compound); higher = less displacement of indicator (weaker competition). The note with it: compound concentration: 5 uM, 30 min. In a few lines: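 Indicator fluorescence, corrected by subtracting the buffer-plus-indicator blank and normalized to the RNA-plus-indicator signal without compound, is given as the mean of two independent experiments. The buffer was 20 mM phosphate pH 7.0, 20 mM NaCl and 80 mM KCl, with TO-PRO-1 or TO-PRO-3 and RNA in 96-well plates. Plates were read 30 min after compound addition (about 5 uM final) on an Infinite 200 PRO, exciting at 485 or 620 nm.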

Setting [1] is: indicator: TO-PRO-1 0.1 uM, RNA concentration: 0.1 uM.
Where [2] appears, read: indicator: TO-PRO-3 0.5 uM, RNA concentration: 0.5 uM.

Where a name gives a salt, the structure may show the parent alone.

For the compound `CN(C)CCCN1c2ccccc2CCc2ccc(Cl)cc21` [Clomipramine hydrochloride], the normalised indicator fluorescence is, setting by setting: under setting [1], 1.07; under setting [2], 1.13. Consider `CNc1ccc([N+](=O)[O-])c(Nc2ccc3[nH]ncc3c2)n1`, for which the normalised indicator fluorescence is 1.01 under setting [1] and 1.14 under setting [2]. For `Oc1ccc(OCc2ccccc2)cc1` [Monobenzone] the same measures were 1.17 and 1.21. For `O=C(O)C(O)Cc1ccc(O)c(O)c1` (centres undefined) [Sodium Danshensu], the normalised indicator fluorescence by setting is: under setting [1], 0.934; under setting [2], 0.931.

Regarding `O=c1cc(-c2ccc(O)c(-c3c(O)cc(O)c4c(=O)cc(-c5ccc(O)cc5)oc34)c2)oc2cc(O)cc(O)c12` [Amentoflavone], under setting [1], the normalised indicator fluorescence is 1.31.

Consider `CO[C@@H]1[C@H](N(C)C(=O)c2ccccc2)C[C@H]2O[C@]1(C)n1c3ccccc3c3c4c(c5c6ccccc6n2c5c31)C(=O)NC4` [Midostaurin], for which the normalised indicator fluorescence under setting [2] came out at 1.35. Turning to `NC(=O)c1ccccc1Nc1ccnc(Nc2cccc(O)c2)n1`, the normalised indicator fluorescence by setting is: under setting [1], 1.1; under setting [2], 1.06. `CC(=O)O[C@H]1C[C@@]2(C)[C@@H](C[C@@H](O)[C@H]3[C@@]4(C)CC[C@@H](O)[C@@H](C)[C@@H]4CC[C@@]32C)/C1=C(\CCC=C(C)C)C(=O)O` [Fusidine]: the normalised indicator fluorescence reads like this: under setting [1], 1.26; under setting [2], 1.12. The matching figures for `O=C(Nc1nc2ccc(NC(=O)C34CC5CC(CC(C5)C3)C4)cc2s1)c1ccccc1`: 1.49 and 1.12. For `O=C1CCc2ccccc2C1` [Beta-Tetralone], the normalised indicator fluorescence reads like this: under setting [1], 1.19; under setting [2], 1.2. Consider `COc1c(C)cnc(Cn2cnc3c(Cl)nc(N)nc32)c1C`, for which the normalised indicator fluorescence is 1.13 under setting [1] and 1.17 under setting [2]. In the case of `Oc1cc(O)c2c(c1)O[C@H](c1ccc(O)c(O)c1)[C@@H](O)C2` [Cianidanol], the normalised indicator fluorescence by setting is: under setting [1], 1.39; under setting [2], 1.17. Consider `C[C@H](CCC(=O)NCCS(=O)(=O)O)[C@H]1CC[C@H]2[C@@H]3[C@@H](O)C[C@@H]4C[C@H](O)CC[C@]4(C)[C@H]3CC[C@]12C` [Tauroursodeoxycholic Acid], for which the normalised indicator fluorescence is, setting by setting: under setting [1], 1.21; under setting [2], 1.52. Turning to `O=C(O)/C=C/c1ccc(Cn2ccnc2)cc1` [Ozagrel hydrochloride], the normalised indicator fluorescence reads like this: under setting [1], 1.1; under setting [2], 1.09. Take `Cc1oncc1C(=O)Nc1ccc(C(F)(F)F)cc1` [Leflunomide]: the normalised indicator fluorescence runs as follows: under setting [1], 1.07; under setting [2], 1.12. Take `N#CC(c1ccnc(OCc2ccc(CN3CCOCC3)cc2)n1)c1nc2ccccc2s1` (centres undefined): the normalised indicator fluorescence under setting [1] stood at 1.59 and the normalised indicator fluorescence under setting [2] came to 0.556.

`Nc1ncnc2c1ncn2[C@@H]1O[C@H](CO)[C@@H](O)[C@@H]1O` [Vidarabine]: the normalised indicator fluorescence under setting [1] stood at 1.11 and the normalised indicator fluorescence under setting [2] worked out at 1.17.

For `CN1CCN(c2nc(C3=C(c4c[nH]c5ccccc45)C(=O)NC3=O)c3ccccc3n2)CC1` [Sotrastaurin], the normalised indicator fluorescence under setting [1] was determined as 1.4 and the normalised indicator fluorescence under setting [2] is 1.29.

In the case of `O=c1ncn2nc(Sc3ccc(F)cc3F)ccc2c1-c1c(Cl)cccc1Cl` [Neflamapimod], the normalised indicator fluorescence reads like this: under setting [1], 1.2; under setting [2], 1.17. As to `CCOc1cc(C(=O)N2CCC(N3CCN(C)CC3)CC2)ccc1Nc1ncc2c(n1)N(C1CCCC1)c1ccccc1C(=O)N2C`, the normalised indicator fluorescence was 1.2 under setting [1] and 1.03 under setting [2].

As for `O=[N+]([O-])c1ccc(-c2nc(-c3ccc(F)cc3)c(-c3ccncc3)[nH]2)cc1`, under setting [2], the normalised indicator fluorescence came to 0.939.

With `Cc1c(C)c2c(c(C)c1O)CCC(C)(C(=O)O)O2` (centres undefined) [Trolox], the normalised indicator fluorescence was determined as 1.24 under setting [1] and 1.07 under setting [2].

On to `O=c1c(O)c(-c2cc(O)c(O)c(O)c2)oc2cc(O)cc(O)c12` [Myricetin], for which the normalised indicator fluorescence under setting [1] was 0.808 and the normalised indicator fluorescence under setting [2] amounted to 0.0645. Consider `C[C@H]1[C@H](C)CC[C@]2(C(=O)O)CC[C@]3(C)C(=CC[C@@H]4[C@@]5(C)C[C@@H](O)[C@H](O)[C@@](C)(CO)[C@@H]5CC[C@]43C)[C@H]12` [Asiatic acid], for which the normalised indicator fluorescence was 1.08 under setting [1] and 0.985 under setting [2]. Turning to `CN1CCN(c2ccc(C(=O)Nc3n[nH]c4ccc(Cc5cc(F)cc(F)c5)cc34)c(NC3CCOCC3)c2)CC1` [Entrectinib], the normalised indicator fluorescence under setting [1] was 1.16 and the normalised indicator fluorescence under setting [2] came to 1.39. Take `N=C(NCCCCCCNC(=N)NC(=N)Nc1ccc(Cl)cc1)NC(=N)Nc1ccc(Cl)cc1` [Chlorhexidine]: the normalised indicator fluorescence is, setting by setting: under setting [1], 1.11; under setting [2], 1.16.

As for `C[C@H]1Oc2cc(cnc2N)-c2c(nn(C)c2C#N)CN(C)C(=O)c2ccc(F)cc21` [Lorlatinib], the normalised indicator fluorescence is, setting by setting: under setting [1], 1.13; under setting [2], 1.23. For `CC(C)c1cc(-c2n[nH]c(=O)n2-c2ccc3c(ccn3C)c2)c(O)cc1O` [Ganetespib] the same measures were 1.26 and 1.28. For `O=C(O)CCc1ccc(O)cc1O` [Hydroumbellic acid] the same measures were 1.15 and 1.15. With `COc1nc(-c2ccc3c(c2)OCO3)n(-c2ccc(NC(=O)CSc3ccccc3)cc2)n1` [SecinH3], the normalised indicator fluorescence reads like this: under setting [1], 1.55; under setting [2], 0.816. Consider `Cn1cc(C2=C(c3cn(CCCSC(=N)N)c4ccccc34)C(=O)NC2=O)c2ccccc21` [Ro 31-8220 Mesylate], for which the normalised indicator fluorescence under setting [2] stood at 1.01. Turning to `COC1=C2C[C@@H](C)C[C@H](OC)[C@H](O)[C@@H](C)/C=C(\C)[C@H](OC(N)=O)[C@@H](OC)/C=C\C=C(/C)C(=O)NC(=CC1=O)C2=O` [Geldanamycin], the normalised indicator fluorescence is, setting by setting: under setting [1], 1.15; under setting [2], 1.36. For `N=C(NCCCCCCNC(=N)NC(=N)Nc1ccc(Cl)cc1)NC(=N)Nc1ccc(Cl)cc1` [Chlorhexidine hydrochloride], the normalised indicator fluorescence runs as follows: under setting [1], 1.01; under setting [2], 1.01. Consider `C[C@@H]1O[C@@H](O[C@@H]2[C@@H](O)[C@H](OCCc3ccc(O)c(O)c3)O[C@H](CO)[C@H]2OC(=O)/C=C/c2ccc(O)c(O)c2)[C@H](O)[C@H](O)[C@H]1O` [Verbascoside], for which the normalised indicator fluorescence under setting [2] was found to be 1.16. For the compound `O=c1ccc2ccc(O)cc2o1` [7-Hydroxycoumarin], the normalised indicator fluorescence under setting [1] came to 1.25 and the normalised indicator fluorescence under setting [2] is 1.16.

For `Cc1c(F)cc(C(=O)NC2CC2)cc1-c1ccc(C(=O)NCC(C)(C)C)cn1` [Losmapimod], the normalised indicator fluorescence by setting is: under setting [1], 1.24; under setting [2], 1.04.

As for `CCNC(=O)c1noc(-c2cc(C(C)C)c(O)cc2O)c1-c1ccc(CN2CCOCC2)cc1` [Luminespib], the normalised indicator fluorescence is, setting by setting: under setting [1], 1.01; under setting [2], 1.09.

The values are drawn from the supplement of paper PMC11865577.
